# The full ranking holds about 33,000 sequences; the median of “E-score (-0.5 to 0.5)” is about -0.056, and the highest 2% start at about 0.38. The sample holds the highest values, similar sequences and a random draw of the others, so the mix is not that of the screen.
# Biological target: Stb4 (UniProt P50104)
# Assay: PBM E-score (8-mer binding enrichment) (E-score (-0.5 to 0.5)); higher = stronger / more preferred TF binding
# Conditions: protein concentration: 200 nM; construct: GST-DNA-binding domain
# Experimental: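 Universal 'all 10-mer' protein binding microarrays (Agilent AMADID 015681) probed with GST-tagged S. cerevisiae TFs (full-length or DBD) made by in vitro transcription/translation (PURExpress), about 100-200 nM. Bound TF was detected with fluorescent anti-GST. Each ungapped 8-mer (which stands for itself and its reverse complement) is scored by the PBM enrichment score (E-score), a modified Wilcoxon-Mann-Whitney statistic from -0.5 to +0.5, computed with the Universal PBM Analysis Suite. Scale: above 0.35 generally sequence-specific binding.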
# Chain of UniProt P50104 (P50104 whole entry): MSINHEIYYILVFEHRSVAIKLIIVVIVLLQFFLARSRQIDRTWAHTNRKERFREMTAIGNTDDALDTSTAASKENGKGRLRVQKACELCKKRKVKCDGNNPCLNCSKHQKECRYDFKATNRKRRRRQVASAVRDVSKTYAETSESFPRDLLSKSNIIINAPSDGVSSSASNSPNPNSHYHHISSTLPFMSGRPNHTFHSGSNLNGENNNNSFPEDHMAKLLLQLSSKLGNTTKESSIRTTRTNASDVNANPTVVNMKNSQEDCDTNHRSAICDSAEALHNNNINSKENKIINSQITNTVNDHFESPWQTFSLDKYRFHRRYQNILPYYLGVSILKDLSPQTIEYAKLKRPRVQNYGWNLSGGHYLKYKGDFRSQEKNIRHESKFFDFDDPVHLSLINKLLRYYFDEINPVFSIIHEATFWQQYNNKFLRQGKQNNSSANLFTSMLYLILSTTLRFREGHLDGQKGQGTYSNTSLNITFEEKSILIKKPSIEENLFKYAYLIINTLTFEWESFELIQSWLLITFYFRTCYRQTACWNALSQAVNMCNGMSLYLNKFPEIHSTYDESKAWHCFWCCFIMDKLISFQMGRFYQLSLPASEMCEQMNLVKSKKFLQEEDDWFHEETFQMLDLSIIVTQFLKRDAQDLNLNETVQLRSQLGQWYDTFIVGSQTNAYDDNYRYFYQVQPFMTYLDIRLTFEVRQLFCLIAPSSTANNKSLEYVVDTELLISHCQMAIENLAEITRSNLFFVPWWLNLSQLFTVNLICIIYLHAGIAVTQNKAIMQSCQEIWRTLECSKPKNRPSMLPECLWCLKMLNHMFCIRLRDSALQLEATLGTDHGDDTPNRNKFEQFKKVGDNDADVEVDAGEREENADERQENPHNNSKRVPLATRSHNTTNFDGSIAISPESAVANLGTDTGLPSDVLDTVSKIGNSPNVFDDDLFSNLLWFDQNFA
row,Sequence,PBM E-score
1,GCCTCGAA,-0.0521
2,CCTGGCAG,-0.289
3,ATTCGGAC,0.373
4,CCACTCCA,-0.146
5,ACGGCTAA,0.264
6,CCAAAGTA,0.0417
7,CGAGTTGC,0.0987
8,CCCGAGAG,0.385
9,AGGATAGC,0.206
10,CATTCGCC,-0.0759
11,CCTCTTAA,-0.0505
12,ATGTTCCC,0.153
13,GCGGATAC,0.367
14,AGTTTCGA,-0.131
15,AGTTTGAG,-0.092
16,ATTTCGCA,0.0506
17,CGACTAGA,-0.0326
18,AGAGAACT,-0.114
19,GGTTCCCA,-0.0962
20,ACGAGCAC,-0.133
21,GCTCGTGA,-0.108
22,ATCTCGCA,-0.035
23,CCGGTAAA,0.312
24,CCGGAACA,0.431
25,CTTAAAAA,-0.232

row,Sequence,PBM E-score
1,CTCGGCTA,0.472
2,ACGGATGC,0.298
3,AGGCAGGA,-0.188
4,CGCGAGGC,0.0155
5,CCGATATC,0.297
6,TGGAATAA,0.072
7,CCGAACGG,0.413
8,GGGGATAA,0.00287
9,AGTTTCGC,0.0157
10,ACTTCGAG,-0.0152
11,AATCCGAG,0.407
12,CGGATCGC,0.361
13,ACCGGCAA,0.229
14,CGTCTTTA,-0.0915
15,GGGGACAA,0.109
16,GAACCGTA,0.0316
17,GTTCTATA,-0.173
18,ATCCGGTC,0.302
19,AATCATAA,-0.089
20,CGTCCCGA,0.402
21,TTACCGAA,0.424
22,ACCATACC,0.044
23,CCAATATC,0.137
24,AGCCGAGC,0.448
25,GATAAGCA,0.136

row,Sequence,PBM E-score
1,GCCTCTCA,0.0652
2,CCTAACAA,-0.248
3,ATTTAAAT,-0.101
4,AAGTTCGA,0.0503
5,CTCATCTA,-0.116
6,ACGAGCGC,-0.0806
7,TATCCGAA,0.493
8,CTATTCCC,0.0798
9,GATCGGGA,0.359
10,AGGCTCGA,-0.126
11,CACAGTGG,-0.0386
12,AGGATATC,0.0132
13,CGTTACTC,-0.0977
14,ATTTCGCG,0.0954
15,ACTCGGAA,0.47
16,GGAGCCCA,-0.203
17,AAAAATCG,0.0452
18,AAATTCGC,0.0337
19,ACCCGCTA,0.151
20,ACGACCGA,0.0769
21,CACTTCCC,0.0457
22,ACGAGCCA,-0.307
23,AAATTCGT,0.117
24,CCTCCCGA,0.387
25,CGTTCCAA,-0.0817

row,Sequence,PBM E-score
1,TCTGCAAA,-0.122
2,AACCGAGA,0.407
3,ATTTTCGC,-0.0335
4,AATCCGCG,0.127
5,ACCGAGGT,0.392
6,CCCCATCA,-0.137
7,CGTGCCGA,0.405
8,CGGATACC,0.41
9,CCCGGGAA,0.355
10,CTAACCGC,0.0169
11,AAGGTACG,-0.0106
12,ACCCGAGG,0.427
13,CGGGAATA,0.417
14,ATGTTCGC,-0.118
15,CTCCGGGC,0.131
16,CCGGGACA,0.326
17,ACCAGGCG,-0.159
18,ACGATTGG,-0.176
19,CGTTCCGA,0.451
20,CGGGTAGC,0.37
21,CCAAGTCC,-0.104
22,GCCCGAGA,0.352
23,ACTCCAGC,-0.253
24,CCGAGGAG,0.393
25,TGCCGGAA,0.419

row,Sequence,PBM E-score
1,ATTCCGTA,0.265
2,AATAGTCT,-0.236
3,GCGGTAAA,0.188
4,CTGAGAGC,-0.138
5,CCGAAACC,0.395
6,ACCGAAGA,0.359
7,CCTTGTGA,-0.0811
8,ATCGAACC,0.089
9,CCGAGGAC,0.371
10,CTACCCGC,0.273
11,AGATCCGG,0.366
12,CTATCCGA,0.469
13,GTAGTCAC,-0.16
14,GACGAAAA,0.0557
15,CGTAGTGA,-0.114
16,CCAACTTA,-0.00182
17,AGGAAGCA,-0.109
18,GAACAGGA,-0.0169
19,TAGCCGAA,0.446
20,ATCGGACA,0.196
21,ACTCCGGC,0.281
22,AGCACAAC,0.0479
23,AATATTCC,0.347
24,CAGCCGAC,0.311
25,ACCCGAGA,0.472

row,Sequence,PBM E-score
1,GCTAGACC,-0.0645
2,CAGTTCCG,0.364
3,ATCCGAGG,0.481
4,AGCCGGAG,0.379
5,AGGATGGA,0.0445
6,GGCGCCGA,0.317
7,TCGGCAGA,0.41
8,AACGGAAT,0.315
9,CAGCCGAG,0.409
10,AGCCCCTA,-0.139
11,CAGCTCGA,-0.144
12,ACCGAACC,0.336
13,CACAGCTC,-0.18
14,CGGTAGGA,0.136
15,GGGAACTA,0.183
16,CTGGTAGC,-0.224
17,GGAGGTAC,0.112
18,GGTCCGAA,0.416
19,CCAGTCCG,0.17
20,AACCAAGA,-0.0962
21,AGTTACTA,-0.103
22,ATTGACCC,0.0534
23,GGTCCGAC,0.292
24,CCTCTTTA,-0.157
25,GGACCCCA,-0.0727

row,Sequence,PBM E-score
1,CATTCGTC,-0.0104
2,ACATTGGA,-0.177
3,AACATCGT,-0.0992
4,AGGCTCGG,0.432
5,ACTCGGGG,0.286
6,CACGGAGA,0.14
7,AAGAAACG,-0.084
8,GCTGCCGA,0.378
9,CAGGCCAA,-0.0749
10,TCACGGCA,0.114
11,TCATCGGA,0.403
12,AGGATCAC,-0.249
13,GAGCCTGC,-0.0113
14,CTTCGGAC,0.386
15,GGGATACC,0.184
16,ATGCGAAT,0.0493
17,AAATTCGG,0.389
18,ACCCTCGC,-0.131
19,CACCGAAG,0.228
20,GTACCCGA,0.437
21,CCTCGGGA,0.444
22,AGGAACTA,0.0365

# Source: the supplement of paper PMC3334620
